Data as given in PubChem BioAssay AID624330 (Southern Research Specialized Biocontainment Screening …, 2012).
About 2,100 (0.62%) of roughly 340,000 compounds were called active.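 How the source made its calls: active means first-screen hits whose inhibition reached a set limit at any dose in the follow-up dose series; inconclusive means inhibition above the set first-screen limit but never retested; inactive means the rest.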 A selection follows. Measured potencies and affinities stand elsewhere.

Molecular target: Rac GTPase-activating protein 1 (Homo sapiens) (UniProt Q9H0H5)
Assay: blockers of MgcRacGAP-driven Rac1 GTP hydrolysis – biochemical, ADP Hunter fluorescence, primary and confirmatory, confirmation (AID 624330);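 further: fluorescence reports GDP produced by GAP-driven GTP hydrolysis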
Settings: MgcRacGAP-stimulated Rac1 GTP hydrolysis, at 30 µM, hits give high values, GST-tagged Rac1 F28L mutant substrate

Sequence of Rac GTPase-activating protein 1 (Homo sapiens) (Q9H0H5 whole entry, looked up): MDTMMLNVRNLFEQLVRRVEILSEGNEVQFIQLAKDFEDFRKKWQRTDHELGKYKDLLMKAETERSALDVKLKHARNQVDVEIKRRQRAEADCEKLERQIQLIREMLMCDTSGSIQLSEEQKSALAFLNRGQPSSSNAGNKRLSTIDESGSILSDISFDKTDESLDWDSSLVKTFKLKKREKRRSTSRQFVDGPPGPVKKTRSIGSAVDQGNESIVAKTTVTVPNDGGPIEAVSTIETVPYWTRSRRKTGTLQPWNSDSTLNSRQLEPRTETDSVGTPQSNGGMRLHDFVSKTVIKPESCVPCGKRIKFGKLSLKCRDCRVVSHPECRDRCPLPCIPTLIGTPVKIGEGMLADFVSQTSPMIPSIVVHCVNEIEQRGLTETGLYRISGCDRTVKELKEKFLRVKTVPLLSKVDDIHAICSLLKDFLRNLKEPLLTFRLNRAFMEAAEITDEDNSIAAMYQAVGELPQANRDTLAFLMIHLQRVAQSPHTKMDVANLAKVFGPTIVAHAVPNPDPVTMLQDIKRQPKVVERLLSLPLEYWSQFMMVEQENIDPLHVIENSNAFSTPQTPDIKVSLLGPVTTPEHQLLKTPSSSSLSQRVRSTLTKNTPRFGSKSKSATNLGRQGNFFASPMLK

inhibition, inactive:
O=C(COC(=O)c1cc(F)c(F)cc1Cl)NC1CCCCCC1 -27.4%
CCN(CC)S(=O)(=O)c1ccc(N2CCN(c3ccccc3O)CC2)nc1 5.53%
Clc1ccc(NCc2nnc3n2CCCCC3)cc1 10.6%
CC(=O)N1CCOc2ccc(S(=O)(=O)Nc3ncccc3C)cc21 4.93%
Cc1ccc(NC(=O)Cc2nc(COC(=O)c3c(F)cccc3Cl)cs2)cc1 2.55%
O=C1c2ccccc2/C(=C\c2ccc(Br)s2)N1c1ccccc1 1.75%
COc1ccc(N2CCN(C(=O)c3cc(=O)[nH]c4ccccc34)CC2)cc1 18.3%
COc1ccc(N2CCN(CC(O)COC(c3ccccc3)c3ccccc3)CC2)cc1 (configuration not stated) 8.7%
OC(COC(c1ccc(F)cc1)c1ccc(F)cc1)CN1CCCC1 (configuration not stated) 31.4%
OC(COC(c1ccc(F)cc1)c1ccc(F)cc1)CN1CCc2ccccc2C1 (configuration not stated) 20.1%
COc1ccc(C(OCC(O)CN2CCC(O)CC2)c2ccc(OC)cc2)cc1 (configuration not stated) 6.25%
CCOC(=O)Cc1csc(NC(=O)c2ccc(C)o2)n1 3.9%
Cc1nc(SCc2ccc([N+](=O)[O-])cc2)nc2ccccc12 8.16%
O=C(COc1ccccc1)NN1C(=O)CSC1=S 6.09%
O=C1CSC(=S)N1c1ccccc1 -7.87%
O=C(Cn1cc([N+](=O)[O-])cn1)NCc1cc2ccccc2[nH]1 8.44%
CCOc1cc(N2CCOCC2)c(OCC)cc1NC(=O)Cc1ccccc1 10.9%
CCOc1cc(N2CCOCC2)c(OCC)cc1NC(=O)c1ccc(C)cc1 19.8%
CCOc1cc(N2CCOCC2)c(OCC)cc1NC(=O)c1ccccc1 27.1%
CCOc1cc(N2CCOCC2)c(OCC)cc1NC(=O)c1cc(C)cc(C)c1 10.8%
CC(C)CN1CC(Br)C(=O)NC1=O (configuration not stated) 4.9%
COc1ccc(CCNC(=S)Nc2ccccc2)cc1 12.5%
COc1ccc(C)cc1NC(=O)C(=O)N/N=C(\C)CC(=O)Nc1cccnc1 -2.35%
N#CCC(=N)N1CCN(c2ccc(F)cc2)CC1 1.28%
CN(C(=O)OC(C)(C)C)[C@H](Cc1ccccc1)C(=O)N[C@H]1CCCCNC1=O 4.78%
CCS(=O)(=O)c1ccc(O)c(NC(=O)/C=C/c2ccccc2)c1 5.42%
Cc1cc(NC(=O)/C=C/c2ccccc2)c(C(C)C)cc1O 12.2%
